This is an account of results in PubChem BioAssay AID940 (Emory University Molecular Libraries Screening Center, 2007).

“And” between values parts separate entries of the source, which are not always exact repeats. Equal entries are not always repeated. Screen size: about 260,000 compounds; about 2,200 (0.85%) were called active.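 How the source made its calls: active means compounds whose cAMP rise, as percent of the full-agonist control response, exceeds 60; inactive means the rest.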 Many of the other results were omitted from the sample, so actives are more common in it than they were. A structure can be active in one record and inactive in another.

Prostaglandin E2 receptor EP2 subtype (Homo sapiens), sequence (P43116 whole entry, looked up): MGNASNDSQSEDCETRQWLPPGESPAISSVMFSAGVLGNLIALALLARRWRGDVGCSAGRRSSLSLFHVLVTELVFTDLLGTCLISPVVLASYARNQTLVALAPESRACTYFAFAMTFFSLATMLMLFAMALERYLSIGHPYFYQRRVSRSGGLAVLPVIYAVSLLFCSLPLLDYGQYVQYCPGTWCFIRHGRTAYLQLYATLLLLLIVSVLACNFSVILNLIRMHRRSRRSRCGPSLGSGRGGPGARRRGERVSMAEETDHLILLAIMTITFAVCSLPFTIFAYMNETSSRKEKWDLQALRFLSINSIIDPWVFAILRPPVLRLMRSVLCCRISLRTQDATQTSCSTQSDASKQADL

The test has as its target Prostaglandin E2 receptor EP2 subtype (Homo sapiens) (UniProt P43116). As to the kind of experiment: EP2 receptor modulators, cAMP readout, primary screen, cell-based, HTRF cAMP, PGE2 stimulation (AID 940).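 Further: rat C6 glioma line stably carrying human EP2 under a CMV promoter; the protocol text gives 20 µM as final concentration; 100% = response of wells given 1 µM PGE2.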 Particulars: EP2-expressing cells, cAMP HTRF FRET, PGE2 co-stimulation; at 25 µM; stronger effect = higher value. (In TR-FRET formats the signal depends on donor and acceptor labels being close together.)
With `CC(=O)c1ccc2c(ccc3ccccc32)c1`, the induction was -39.4% (inactive).

For the compound `COC(=O)c1ccccc1NC(=O)CSc1nnnn1C`, the induction is 20.6% (inactive) and 0.97% (inactive).

Consider `Cc1noc(C)c1CSCC(=O)Nc1nc2ccc(Oc3ccccc3)cc2s1`, for which the induction was -9.73% (inactive).

With `CC(C)n1c(SCC(=O)Nc2ccccc2N2CCCCC2)nc2c1c(=O)n(C)c(=O)n2C`, the induction was 9.15% (inactive).

Consider `COc1cc(OC)cc(OCC(O)Cn2c(C)nc3ccccc32)c1` (centres undefined), for which the induction is -45% (inactive).

With `COC(=O)CSc1nc2ccccc2c(=O)n1Cc1ccccc1`, the induction is 47.6% (inactive).

With `CCc1c(C)nc(NC2CCN(C(=O)c3cccc(N(C)C)c3)CC2)[nH]c1=O`, the induction was -19.1% (inactive).

Regarding `COCCn1c(=O)n(CC(=O)N2CCN(c3ccccc3F)CC2)c2cccnc21`, the induction is 0.09% (inactive).

For `NC(=O)COc1ccc(C23CC4CC(CC(C4)C2)C3)cc1`, the induction is 87.8% (active).

Turning to `CCN(CC)c1nc2c(c(=O)n(C)c(=O)n2C)n1Cc1ccc(C)cc1`, the induction is -126% (inactive).

As to `CC[C@H]1OC(=O)[C@H](C)[C@@H](O[C@H]2C[C@@](C)(OC)[C@@H](O)[C@H](C)O2)[C@H](C)[C@@H](O[C@@H]2O[C@H](C)C[C@H](N(C)C)[C@H]2O)[C@](C)(O)C[C@@H](C)[C@@H]2N[C@@H](COCCOC)O[C@H]([C@H]2C)[C@]1(C)O`, the induction was 64.2% (active) and 17.8% (inactive).

For the compound `CC(C)NC(=O)CN1N=C(c2ccccc2)Cn2c(cc3ccccc32)C1=O`, the induction was -36.4% (inactive).

`CC(C)n1c(=O)oc2cc(S(=O)(=O)N3CCCC(C(N)=O)C3)ccc21` (centres undefined): the induction is -51.2% (inactive).

As for `C/C(=N\NC(=S)NC(C)C)c1ccc(C(C)(C)C)cc1`, the induction was 8.13% (inactive).

Consider `CCOC(=O)CNC(=O)CSc1nnnn1-c1cc(C)ccc1C`, for which the induction is -4.73% (inactive).

For `COc1nc(C)c(CC(=O)Nc2ccc3[nH]c4c(c3c2)CCCC4)c(OC)n1`, the induction was -85% (inactive).

Take `CCOc1ccc(-c2nnc(-c3ccco3)o2)cc1`: the induction is -1.22% (inactive).

Regarding `Cc1n[nH]c(=S)n1/N=C/c1ccc(Br)o1`, the induction is -3.02% (inactive).

On to `CCOc1ccc(/C=N/NC(=O)C(C)Sc2ccccn2)cc1OCC` (centres undefined), for which the induction is 13.9% (inactive).

As for `CC1Cc2ccccc2N1C(=O)c1cc2sccc2n1Cc1ccccc1` (centres undefined), the induction was 54.1% (inactive).

Consider `CCN(CC)CCN(Cc1cc2cccc(C)c2[nH]c1=O)C(=S)NCCOC`, for which the induction was -15.8% (inactive).

Take `CCOc1ccc(-c2nc(-c3cc4ccccc4[nH]c3=O)no2)cc1`: the induction was -8.73% (inactive).

Consider `CCOC(=O)c1nnn(-c2nonc2OC)c1-c1ccccc1`, for which the induction was 11.4% (inactive).

With `COc1ccc(C(=O)N2CC3(C)CC2CC(C)(C)C3)cc1OC` (centres undefined), the induction was -6.8% (inactive).

Regarding `CSc1nc2ccccc2c(=O)n1Cc1ccc(F)cc1`, the induction was 80.8% (active).

In the case of `Cc1ccccc1-c1n[nH]c(=S)n1/N=C/c1ccc(-c2ccccc2Br)o1`, the induction is 77% (active).

For `COc1ccc(Cn2nnnc2CN(Cc2cc3cc(C)ccc3[nH]c2=O)C2CCCCC2)cc1`, the induction is 30.9% (inactive).

Consider `CCC(c1nnnn1C(C)(C)CC)N(Cc1cccs1)Cc1cc2ccc(C)c(C)c2[nH]c1=O` (centres undefined), for which the induction is 48.5% (inactive).

As to `CCOC(=O)c1c(N)nn(C(=O)c2ccccc2)c1-c1ccccc1`, the induction was 69.9% (active).

Take `C=CC1(C)CC(=O)C2(O)C(C)(O1)C(OC(C)=O)C(O)C1C(C)(C)CCC(O)C12C` (centres undefined): the induction was 102% (active).

As for `Cc1ccc(NC(=O)c2c(NC(=O)CCC(=O)O)sc3c2CCCCC3)cc1`, the induction was 12.1% (inactive) and -20.9% (inactive).

Consider `CCC(=O)OCc1c(C(F)(F)F)nn(C)c1Oc1cccc(C(F)(F)F)c1`, for which the induction is 62.3% (active).

Take `COc1ccc(-c2ccc(SCC(=O)N3c4ccccc4CCc4ccccc43)nn2)cc1OC`: the induction is 28.9% (inactive).

On to `OC[C@H]1O[C@@H](n2cnc3c(N[C@H]4CC5CCC4C5)ncnc32)[C@H](O)[C@@H]1O` (some centres undefined), for which the induction is 0.16% (inactive).

Consider `CC(C)Oc1c(Br)cc(Br)cc1/C=N/NC(N)=S`, for which the induction is 62% (active).

For `CCOc1ccc(NC(=O)CSc2ncnc3c2sc2ccccc23)cc1`, the induction was 78.8% (active).

In the case of `COc1ccc2[nH]c(=O)c(CN(C3CCCC3)C(c3nnnn3Cc3ccccc3)C(C)C)cc2c1` (centres undefined), the induction was 40.1% (inactive).

For the compound `CCc1cc2cc3c(cc2nc1SCC(=O)Nc1ccccc1Br)OCCO3`, the induction was -3.39% (inactive).

Regarding `COc1ccc2nc(C)cc(SCC(=O)Nc3ccccc3Br)c2c1`, the induction was -51.4% (inactive).

Turning to `Cc1nn(CC#N)c(=O)n1N(C)c1ncc(C(F)(F)F)cc1Cl`, the induction is 2.11% (inactive).

Turning to `C=C(C)CC(Nc1ccc(C)cc1)c1ccco1` (centres undefined), the induction is 61.3% (active).

As for `Cc1ccc(-n2c(SCC(=O)Nc3ccc4c(c3)OCO4)nnc2-c2ccoc2C)cc1`, the induction was 64.9% (active).

With `CC(C)NC(=S)N1CCN(C(c2ccccc2)c2ccccc2)CC1`, the induction was 21.2% (inactive).

For the compound `CC(C)c1nc(N2CCOCC2)c(C#N)c2c1COC(C)(C)C2`, the induction is -103% (inactive).

`COc1cccc(NC(=O)c2ccccc2SC)c1`: the induction was 61.4% (active).

For the compound `Cc1ccc(CN(Cc2cc3c(C)ccc(C)c3[nH]c2=O)Cc2nnnn2C2CCCC2)cc1`, the induction was 38.9% (inactive).

Regarding `CCOC(=O)C1=C(C)NC(=O)NC1c1ccccc1` (centres undefined), the induction is 19% (inactive).

For `O=C(Nc1ccccc1N1CCN(C(=O)c2ccccc2)CC1)c1ccc2c(c1)OCO2`, the induction was -6.37% (inactive).

For the compound `CCOC(=O)C1=C(CN2CCc3ccccc32)NC(=O)NC1c1cccc([N+](=O)[O-])c1` (centres undefined), the induction was 64.5% (active).

Turning to `O=c1c2ccccc2c(-c2ccc(F)cc2)nn1-c1ccc(C(F)(F)F)cc1`, the induction is 47% (inactive).

In the case of `CCCc1nc(SCC(=O)Nc2ccc(S(=O)(=O)N(C)C)cc2)c2ccccc2n1`, the induction was 0.33% (inactive).

Regarding `CN(C(=O)C1CCCCC1)c1nc(-c2ccc(Cl)cc2)cs1`, the induction is -0.87% (inactive).

For `COC(=O)C1=C(C)N(C)C(C)=C(C(=O)OC)C1c1cccc(Br)c1`, the induction is 66.5% (active).

In the case of `O=C(CSc1nnc2c(n1)[nH]c1ccc(F)cc12)Nc1cccc2ccccc12`, the induction was -43.9% (inactive).

In the case of `COc1ccc(Cc2n[nH]c(=S)n2C)cc1`, the induction is 25.4% (inactive).

For `CCOc1ccc(NC(=O)CSc2nc(C(C)C)nc3ccccc23)cc1`, the induction was 10.4% (inactive).

`COCC(=O)Nc1nnc(Cc2ccccc2)s1`: the induction was -1.1% (inactive).

`Cc1oc2c(c1CC(=O)NCc1noc(-c3ccccc3)n1)C(=O)CC(C)(C)C2`: the induction was -16.5% (inactive).

As for `Cc1nc2nc(N)ccc2c(C)c1C`, the induction is -9.42% (inactive).

For the compound `COc1ccc(CSc2nc(N3CCOCC3)c3c(c2C#N)CC(C)(C)OC3)cc1`, the induction was 37.4% (inactive).

With `Cc1ccc(NC(=S)N(Cc2ccco2)C(C)c2cccs2)cc1` (centres undefined), the induction was 44.2% (inactive).

Regarding `Fc1ccc(CSc2nnc(-c3cc4c(s3)-c3ccccc3CC4)o2)cc1`, the induction was 1.98% (inactive).

As for `O=C(CS(=O)(=O)c1cn(Cc2cccc(F)c2)c2ccccc12)N1CCCCC1`, the induction was -10.4% (inactive).

`COc1ccc(CN2CCCCC2C)cc1OC` (centres undefined): the induction is 1.32% (inactive).

`CSc1ncc(C(=O)N2CC(CN3CCOCC3)c3ccccc32)cn1` (centres undefined): the induction is -3.66% (inactive).

Consider `CCS(=O)(=O)N1CCN(c2nc3ccccc3s2)CC1`, for which the induction is -84.9% (inactive).

Regarding `C=CCn1c(=O)c(C(=O)Nc2cccc(C)n2)c(O)c2ccccc21`, the induction is 2.07% (inactive).

As to `CCn1c2ccccc2c2cc(CC(N)=O)ccc21`, the induction is 13.3% (inactive).

With `O=C(Nc1ccccc1N1CCCCC1)c1cccc(F)c1`, the induction is 66.7% (active).

For the compound `COc1ccc2c(c1)C(C)=CC(C)(C)N2C(=O)CNCc1ccc2c(c1)OCO2`, the induction was 62.2% (active).

For `COC(=O)CSc1nc2c(c(C3CC=CCC3)c1C#N)CCC2` (centres undefined), the induction was 68.1% (active).

For the compound `COc1cc(C2NC(=O)NC(C)=C2C(=O)Nc2ccc(C)cc2C)ccc1O` (centres undefined), the induction was 5.85% (inactive).

For the compound `COc1ccc(C2(C(=O)N3CCC(n4cnc5cccnc54)CC3)CCCC2)cc1`, the induction is 11.4% (inactive).

For `CCN(CC)C(=O)CSc1nc2ccccc2c(=O)n1-c1ccccc1`, the induction was -15.6% (inactive).

Regarding `CC(C)Cc1nc(Cl)c(C#N)c2c1CCC2`, the induction is 6.62% (inactive).

Regarding `COc1cccc(CN(Cc2ccco2)Cc2cncn2C)c1`, the induction was -1.11% (inactive).

Turning to `Cc1ccc2cc(C(c3nnnn3C3CCCC3)N3CCC(C)CC3)c(=O)[nH]c2c1C` (centres undefined), the induction was -2.6% (inactive).

Regarding `C=CCNC(=O)[C@H]1C=CCN1S(=O)(=O)c1ccc(F)cc1`, the induction was -8.27% (inactive).

With `CS(=O)(=O)N1CCc2cc(C(=O)N3C4CCC3CC(c3ccc(F)cc3)C4)ccc21` (centres undefined), the induction is -36.1% (inactive).

As to `Cc1ccc(C(=O)OC2CCCN(C)C2)cc1` (centres undefined), the induction is 11.9% (inactive) and -29.7% (inactive).

`CN(C(=O)CSc1nc(C2CC2)nc2ccccc12)c1nc(-c2ccccc2)cs1`: the induction is 0.29% (inactive).

Consider `CC(=O)c1ccc(S(=O)(=O)N2CCC(n3c(C)nc4cc(F)ccc43)CC2)cc1`, for which the induction was -40.5% (inactive).

In the case of `Nc1nc(Br)c2ccccc2c1-c1ccc(F)cc1`, the induction is 62% (active).

Regarding `CSc1nc(O)c(C2CCCCC2)c(=O)[nH]1`, the induction was -1.22% (inactive).

`CC1CCCCN1CC(=O)NCc1ccc2c(c1)OCO2` (centres undefined): the induction is 8.14% (inactive).

Take `COCCNC(=O)Cn1nc2c(C)cc3cc(C)cc(C)c3n2c1=O`: the induction is -32.1% (inactive).

On to `COc1ccc2[nH]c(=O)c(CN(CCCO)C(=S)NCCCN(C)C)cc2c1`, for which the induction was -11.3% (inactive).

As for `COC(=O)c1sccc1NC(=O)CCC1CCCC1`, the induction was 11.9% (inactive).

Consider `CC(C)[C@H](Cn1nc(-c2cccs2)ccc1=O)NC(=O)Cn1cnc2ccccc2c1=O`, for which the induction is -6.72% (inactive).

In the case of `CCOCCCNC(=O)CSc1ncnc2c1sc1nc3ccccc3cc12`, the induction was -36% (inactive).

Consider `Cc1cc(-c2cncnc2C2CCCN(CC(=O)Nc3cc(C)on3)C2)on1` (centres undefined), for which the induction was 0.23% (inactive).

Regarding `Cc1nn2c(c1-c1ccccc1)N=C(c1ccco1)CC2c1ccccc1` (centres undefined), the induction is 83.8% (active).

`O=C(Cn1nc2c3ccccc3ncn2c1=O)NCc1cccs1`: the induction is 4.57% (inactive).

As to `COC(=O)c1c(NC(=O)C(C)C)sc(C(=O)Nc2cc(C)ccc2C)c1C`, the induction was 62% (active).
